# Measured values as given in PubChem BioAssay (NCATS).
# Where “and” joins values, the source holds several entries; their conditions need not be identical. Identical values can stand only once. Values without a mark were called inactive. Records with an inconclusive call do not appear. A call without a number means that no potency is given here. Calls of active or inactive are those of the source. Unless noted, calls follow the shape of the dose curve; as a rule, active = well fitted curve in the direction sought with a large enough effect; inconclusive = small, poorly fitted or top-dose-only effect, or another doubt; inactive = no such curve, though single readings can be large; an effect the other way counts as inactive or inconclusive.
# How the values were obtained:
# [1] = qHTS Assay for Identification of Small Molecule Agonists for Thrombopoietin (TPO) Signaling Pathway (AID 917)
# Summary of the method: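 Human TPO receptor–transfected Ba/F3 cells (murine, IL-3-dependent) in IL-3-deficient medium; compounds plus TPO at EC50, 26 pM final; 24 hrs, 37 C; GpIIb-luciferase luminescence after 10 min RT detection.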
# [2] = target: Muscarinic acetylcholine receptor M1 (Rattus norvegicus) (UniProt P08482); test: qHTS Assay for Antagonists of Acetylcholine Muscarinic M1 Receptor: Kinetic Measurement of Intracellular Calcium Response (AID 943); also: nearly all actives have a fitted effect of over 75% in size; also: potency is read from the fitted curve at half-maximal effect
# Muscarinic acetylcholine receptor M1 (Rattus norvegicus), sequence (P08482 whole entry, looked up): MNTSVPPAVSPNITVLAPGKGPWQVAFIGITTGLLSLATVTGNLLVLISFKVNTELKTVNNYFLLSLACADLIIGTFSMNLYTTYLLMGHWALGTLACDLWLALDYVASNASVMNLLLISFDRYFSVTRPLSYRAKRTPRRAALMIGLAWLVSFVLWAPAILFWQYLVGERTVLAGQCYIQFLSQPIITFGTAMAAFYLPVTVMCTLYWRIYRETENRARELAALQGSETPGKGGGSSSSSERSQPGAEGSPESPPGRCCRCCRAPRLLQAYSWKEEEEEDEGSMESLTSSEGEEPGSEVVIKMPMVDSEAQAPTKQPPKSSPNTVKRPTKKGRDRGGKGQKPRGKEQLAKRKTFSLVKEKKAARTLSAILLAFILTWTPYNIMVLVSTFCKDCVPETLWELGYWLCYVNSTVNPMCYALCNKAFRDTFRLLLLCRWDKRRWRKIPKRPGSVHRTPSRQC
# Summary of the method: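 Read-out: peak over basal Fluo-4 fluorescence, kinetic at 1 Hz for 4 min after EC80 carbachol (100 nM final). Rat M1-CHO cells, dye loaded 1 h at 37C, compound added 10 min before agonist.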
# DFO2036 = test: qHTS profiling for inhibitors of Plasmodium falciparum proliferation (AID 504749); also: nearly all actives have a fitted effect of over 60% in size; also: potency is read from the fitted curve at half-maximal effect; conditions: P. falciparum in erythrocytes, SYBR Green DNA, 72 h; series mostly up to 12.8 µM
# Summary of the method: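 In a 72 h erythrocytic culture (37 C, humidified, 5% CO2) at 2.5% hematocrit and 0.3% starting parasitemia, compounds were tested; SYBR Green I in detergent lysis buffer stained parasite DNA overnight.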
# [3] = qHTS Assay for Identification of Small Molecule Antagonists for NFkB Signaling Pathway (AID 895; active = well fitted inhibition curve with a large enough effect in the signal ratio, with a control signal flat, not every such curve was filed as active; the % refers to the signal ratio; also: potency is read from the fitted curve at half-maximal effect)
# Summary of the method: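 Beta-lactamase reporter read-out (460 and 530 nm emission ratio, 405 nm excitation, 2 hrs substrate loading RT) after 5 hr stimulation with 10 pM TNF alpha in compound-treated NFkB-bla ME-180 cells in low-serum medium.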
# [4] = target: Muscarinic acetylcholine receptor M1 (Rattus norvegicus) (UniProt P08482); test: qHTS Assay for Antagonists of Acetylcholine Muscarinic M1 Receptor: Measurement of IP-One Response (AID 944); also: nearly all actives have a fitted effect of over 75% in size; also: potency is read from the fitted curve at half-maximal effect
# Summary of the method: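 Read-out: HTRF competition between d2-IP1 and Eu-cryptate anti-IP1 antibody, emission 620 and 665 nm. Stimulus was carbachol, EC80 (200 nM), for 30 min in M1-CHO cells (rat receptor), after 10 min compound pre-treatment.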
# [5] = target: Cytochrome P450 3A4 (Homo sapiens) (UniProt P08684); test: qHTS Assay for Inhibitors and Substrates of Cytochrome P450 3A4 (AID 884); also: nearly all actives have a fitted effect of over 50% in size; also: potency is read from the fitted curve at half-maximal effect
# Cytochrome P450 3A4 (Homo sapiens), sequence (P08684 whole entry, looked up): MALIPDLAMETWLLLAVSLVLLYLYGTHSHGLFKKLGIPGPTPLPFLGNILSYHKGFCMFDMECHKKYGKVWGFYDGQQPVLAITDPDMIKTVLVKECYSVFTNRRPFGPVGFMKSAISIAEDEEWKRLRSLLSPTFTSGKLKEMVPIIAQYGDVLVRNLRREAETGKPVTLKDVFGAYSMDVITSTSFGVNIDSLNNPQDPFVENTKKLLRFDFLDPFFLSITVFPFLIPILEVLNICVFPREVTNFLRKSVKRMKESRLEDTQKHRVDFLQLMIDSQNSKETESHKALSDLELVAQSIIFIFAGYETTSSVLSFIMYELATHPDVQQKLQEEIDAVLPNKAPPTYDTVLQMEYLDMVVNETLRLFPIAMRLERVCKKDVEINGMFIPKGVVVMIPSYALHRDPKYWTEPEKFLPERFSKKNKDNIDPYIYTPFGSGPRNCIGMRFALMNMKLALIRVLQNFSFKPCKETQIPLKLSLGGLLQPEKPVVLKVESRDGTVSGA
# Summary of the method: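 Luminescent readout of luciferin produced by CYP3A4 (20 nM) dealkylation of Luciferin-PPXE, 25 uM (its KM). NADPH-driven reaction ran 60 min at RT after 10 min compound preincubation; data scaled to 57 uM ketoconazole as 100% inhibition.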
# [6] = target: Cytochrome P450 2D6 (Homo sapiens) (UniProt P10635); test: qHTS Assay for Inhibitors and Substrates of Cytochrome P450 2D6 (AID 891); also: nearly all actives have a fitted effect of over 60% in size; also: potency is read from the fitted curve at half-maximal effect
# Cytochrome P450 2D6 (Homo sapiens), sequence (P10635 whole entry, looked up): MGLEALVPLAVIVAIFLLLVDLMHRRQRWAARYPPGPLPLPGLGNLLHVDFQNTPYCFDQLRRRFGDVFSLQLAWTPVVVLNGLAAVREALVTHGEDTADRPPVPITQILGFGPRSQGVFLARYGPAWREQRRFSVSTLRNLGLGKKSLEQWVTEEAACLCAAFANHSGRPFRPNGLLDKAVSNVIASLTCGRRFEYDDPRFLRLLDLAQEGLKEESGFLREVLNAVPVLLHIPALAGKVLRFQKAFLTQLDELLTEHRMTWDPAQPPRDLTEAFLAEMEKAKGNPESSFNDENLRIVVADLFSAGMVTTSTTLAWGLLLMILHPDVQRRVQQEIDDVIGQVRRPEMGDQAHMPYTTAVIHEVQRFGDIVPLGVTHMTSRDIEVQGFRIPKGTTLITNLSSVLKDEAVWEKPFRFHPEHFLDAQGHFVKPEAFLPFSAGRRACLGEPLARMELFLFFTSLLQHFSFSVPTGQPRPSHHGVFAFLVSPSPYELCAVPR
# Summary of the method: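 Luminescent read-out of luciferin formed by 5 nM human CYP2D6 demethylating 30 uM Luciferin-ME EGE (Km level) over 60 min at room temperature after NADPH regeneration addition. Data normalized to full inhibition by 1.43 uM quinidine.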
# [7] = target: Cytochrome P450 2C9 (Homo sapiens) (UniProt P11712); test: qHTS Assay for Inhibitors and Substrates of Cytochrome P450 2C9 (AID 883); also: nearly all actives have a fitted effect of over 60% in size
# Cytochrome P450 2C9 (Homo sapiens), sequence (P11712 whole entry, looked up): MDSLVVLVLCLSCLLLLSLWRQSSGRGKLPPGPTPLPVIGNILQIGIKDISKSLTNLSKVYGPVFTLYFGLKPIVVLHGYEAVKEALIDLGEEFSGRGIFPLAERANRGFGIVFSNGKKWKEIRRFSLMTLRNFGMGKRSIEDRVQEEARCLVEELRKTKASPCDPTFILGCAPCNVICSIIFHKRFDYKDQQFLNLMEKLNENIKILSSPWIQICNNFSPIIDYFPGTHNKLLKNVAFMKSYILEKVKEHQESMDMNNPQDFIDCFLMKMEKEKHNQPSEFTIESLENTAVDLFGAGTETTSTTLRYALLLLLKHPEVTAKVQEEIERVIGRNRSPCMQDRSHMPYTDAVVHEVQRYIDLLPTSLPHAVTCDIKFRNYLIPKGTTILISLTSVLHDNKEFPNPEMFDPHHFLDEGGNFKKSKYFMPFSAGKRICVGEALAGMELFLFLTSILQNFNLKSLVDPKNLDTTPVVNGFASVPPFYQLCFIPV
# Summary of the method: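 Turnover of Luciferin-H (100uM, KM) by 10nM human CYP2C9 was measured over 60 min at 37C with NADPH regeneration; inhibitors and some substrates reduce luminescence. Data normalized to sulphaphenazole 57uM.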
# [8] = target: Cytochrome P450 2C19 (Homo sapiens) (UniProt P33261); test: qHTS Assay for Inhibitors and Substrates of Cytochrome P450 2C19 (AID 899); also: nearly all actives have a fitted effect of over 60% in size
# Cytochrome P450 2C19 (Homo sapiens), sequence (P33261 whole entry, looked up): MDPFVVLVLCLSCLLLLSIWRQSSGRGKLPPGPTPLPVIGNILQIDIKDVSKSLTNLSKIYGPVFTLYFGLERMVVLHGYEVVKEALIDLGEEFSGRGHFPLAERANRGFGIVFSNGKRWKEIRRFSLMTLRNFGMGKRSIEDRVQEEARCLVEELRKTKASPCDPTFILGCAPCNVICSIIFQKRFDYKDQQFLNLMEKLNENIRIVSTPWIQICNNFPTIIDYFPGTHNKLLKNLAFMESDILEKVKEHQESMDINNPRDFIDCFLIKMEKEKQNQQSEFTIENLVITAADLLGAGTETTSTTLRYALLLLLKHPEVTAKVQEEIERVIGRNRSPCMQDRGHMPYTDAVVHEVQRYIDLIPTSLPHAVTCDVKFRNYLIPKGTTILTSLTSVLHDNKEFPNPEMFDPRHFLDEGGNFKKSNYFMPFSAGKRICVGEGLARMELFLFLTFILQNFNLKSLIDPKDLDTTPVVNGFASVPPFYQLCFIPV
# Summary of the method: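 Reactions contain 5nM enzyme, 10uM Luciferin-H EGE (KM) and 50mM KPO4; compound preincubates 10 min at 37C, NADPH regeneration starts turnover for 60 min. Luminescence after detection reagent gives activity.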
# [9] = S16 Schwann cell PMP22 intronic element beta-lactamase assay (AID 624044; calls by dose curve; also: nearly all actives have a fitted effect of over 15% in size)
# Summary of the method: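 Beta-lactamase reporter under a PMP22 intronic regulatory element in stable S16 rat Schwann cells; 24 h compound exposure. 460 nm blue signal normalized between DMSO (0%) and potassium clavulanate, with 535 nm FRET tracking viability; curves classed by r2 and response.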
# [10] = Confirmation and Secondary Assay for Modulators of Hemoglobin Beta Chain Splicing at IVS2 705 locus (AID 930);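 also: HeLa cells stably expressing the EGFP-705 splicing reporter; GFP fluorescence per well restored by corrected splicing of the IVS2-705 intron in EGFP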
# Summary of the method: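 Secondary splice-site specificity test uses HeLa expressing CMV-driven EGFP interrupted by IVS2-705; cells were treated 2 days at 37C with 500 nM antisense PNA as positive control.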
# [11] = qHTS Assay for Identification of Small Molecule Agonists for Hypoxia Response Element Signaling Pathway (AID 914; active = well fitted activation curve with a large enough effect in the signal ratio, with a control signal flat, not every such curve was filed as active; the % refers to the signal ratio); conditions: ME-180 (cervical carcinoma) HRE-bla reporter, beta-lactamase ratio, CoCl2, 17 h; activation: stronger effect = higher value
# Summary of the method: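 qHTS titration; ME-180 HRE-bla cells; EC50 CoCl2 co-treatment, 17 h at 37 degrees Celsius; CCF4 dye, ex 405nm, em 460nm and 530nm; %Activity from ratio; AC50.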
structure (smiles),measurement,setting,value
CCN(CC)CCC[C@H](C)Nc1ccnc2cc(Cl)ccc12,outcome,[1],inactive
same,Potency,[2],5.01 µM (active)
same,Potency,DFO2036,3.98 µM (active)
COCCc1ccc(OC[C@H](O)CNC(C)C)cc1,Potency,[3],inactive
same,outcome,[1],inactive
CC(=O)O[C@@H](C)C[N+](C)(C)C,outcome,[1],inactive
same,Potency,[2],inactive
same,Potency,[4],inactive
CC(=O)[C@@H]1CC[C@@H]2[C@@H]3CCC4=CC(=O)CC[C@@]4(C)[C@H]3CC[C@]21C,Potency,[5],inactive
same,Potency,[6],inactive
CN1[C@@H](CC(=O)c2ccccc2)CCC[C@@H]1C[C@@H](O)c1ccccc1,Potency,[7],inactive
same,Potency,[6],251 nM (active) and 79.4 nM (active) and 10 nM (active)
same,Potency,[8],inactive
same,outcome,[1],inactive
CC(C)NC[C@H](O)c1cc(O)cc(O)c1,outcome,[1],inactive
CO[C@]1(NC(=O)CSCC#N)C(=O)N2C(C(=O)O)=C(CSc3nnnn3C)CS[C@H]21,outcome,[1],inactive
CN(C)CC[C@@H](c1ccccc1)c1ccccn1,Potency,[5],inactive
same,Potency,[3],inactive
same,outcome,[1],inactive
same,Potency,[2],11.2 µM (active)
same,Potency,[4],10 µM (active)
C=CCc1ccccc1OC[C@H](O)CNC(C)C,Potency,[6],6.31 µM (active)
same,Potency,[3],3.16 µM (active)
same,outcome,[1],inactive
same,Potency,[4],inactive
CCN(CC)CCC[C@H](C)Nc1c2ccc(Cl)cc2nc2ccc(OC)cc12,Potency,[6],199 nM (active) and 126 nM (active)
same,outcome,[9],inactive
same,Potency,DFO2036,0.398 µM (active)
CN(C)C(=O)c1ccc(-c2cncnc2NCc2cccs2)cc1,Potency,[5],3.16 µM (active)
same,outcome,[10],inactive
CC(=O)O[C@]1(C(C)=O)CC[C@@H]2[C@@H]3C=C(Cl)C4=CC(=O)[C@H]5C[C@@H]5[C@]4(C)[C@H]3CC[C@]21C,Potency,[5],inactive
same,outcome,[1],inactive
C[C@@H](CN(C)C)CN1c2ccccc2CCc2ccccc21,Potency,[6],5.01 µM (active)
same,Potency,[2],0.141 µM (active)
same,Potency,[4],0.126 µM (active)
CC(C)(Oc1ccc([C@@H]2CC2(Cl)Cl)cc1)C(=O)O,Potency,[3],inactive
same,activation,[11],-18.9%
same,outcome,[1],inactive
COc1c(O)cc2c(c1O)[C@@H]1O[C@@H](CO)[C@@H](O)[C@@H](O)[C@@H]1OC2=O,activation,[11],14.6%
same,Potency,DFO2036,inactive
C[C@@H](C(=O)O)c1cccc(C(=O)c2ccccc2)c1,Potency,[3],inactive
CN1Cc2c(N)cccc2[C@H](c2ccccc2)C1,Potency,[6],6.31 µM (active)
same,outcome,[1],inactive
same,Potency,[4],inactive
CC(=O)OCC1=C(C(=O)O)N2C(=O)[C@@H](NC(=O)Cc3cccs3)[C@@H]2SC1,activation,[11],-3.21% and -0.503%
same,outcome,[1],inactive
same,Potency,[2],inactive
same,Potency,[4],inactive
O[C@@](CCN1CCCCC1)(c1ccccc1)C1CCCCC1,Potency,[6],5.01 µM (active) and 1.26 µM (active)
same,outcome,[1],inactive
